# Compound activity (PubChem)
# CYP2C9 activ: human CYP2C9 activators, primary screen, biochemical, luminescence. activation factor at 5 µM. hit rate 1.4% among 96,000. AID 1024, 2008. recombinant CYP2C9, luciferin-H conversion; hits give high values; factor 1 = untreated enzyme, 0 = blocked;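 active = activation factor of 2 or more for CYP2C9 at a 5 µM dose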
# Target sequence (P11712 whole entry, looked up): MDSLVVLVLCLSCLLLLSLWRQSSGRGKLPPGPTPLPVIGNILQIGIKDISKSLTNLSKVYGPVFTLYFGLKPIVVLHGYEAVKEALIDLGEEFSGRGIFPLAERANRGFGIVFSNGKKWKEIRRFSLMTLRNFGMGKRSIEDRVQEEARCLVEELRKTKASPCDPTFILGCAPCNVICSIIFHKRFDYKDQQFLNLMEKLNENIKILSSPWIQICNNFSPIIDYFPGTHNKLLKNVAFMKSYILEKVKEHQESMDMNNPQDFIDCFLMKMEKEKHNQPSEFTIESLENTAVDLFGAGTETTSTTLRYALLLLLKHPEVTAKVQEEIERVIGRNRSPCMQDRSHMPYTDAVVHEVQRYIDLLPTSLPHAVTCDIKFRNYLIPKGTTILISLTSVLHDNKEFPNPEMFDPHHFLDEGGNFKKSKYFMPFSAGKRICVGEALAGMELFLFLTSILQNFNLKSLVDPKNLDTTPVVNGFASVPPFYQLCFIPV
# Measles CPE: compounds protecting cells from measles virus cytopathic effect, primary screen, measles RdRp inhibitor project, single point, MLSMR library, absorbance. Measles virus-infected cells, CPE protection. hit rate 1.5% among 140,000. AID 841, 2007. protection (pct of control), % at 4 µM; in the data active = protection mostly above about 24%, no sharp cut-off; inactive = mostly below about 26%
# CYP2C19 inh: blockers of cytochrome P450 2C19 activity – biochemical, luminescence, ADME assay, primary screen | AID 778, 2007 | hit rate 21% among 96,000 | inhibition, % at 5 µM | P33261 | CYP2C19 Supersomes, luciferin-H EGE luminescence, 30 min;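 active = CYP2C19 inhibition above a set limit at 5 µM in the primary screen, cut at about 50% in these data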
# CYP2C9 inhib: blockers of cytochrome P450 2C9 activity – biochemical, luminescence, ADME assay, primary screen | P11712 | CYP2C9 Supersomes, luciferin-H conversion | inhibition, % at 5 µM | hit rate 20% among 96,000 | AID 777, 2007;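 active = blocking of liver enzyme CYP2C9 beyond about 50% at 5 µM, limit read from the data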
# CYP2C19 activ: human CYP2C19 activators, primary screen, biochemical, luminescence; recombinant CYP2C19, luciferin-H EGE luminescence; hits give high values; 0 = fully inhibited enzyme, 1 = untreated enzyme; activation factor at 5 µM; 96,000 tested, under 10 active; AID 1025, 2008;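 active = activation factor of at least 2 at 5 µM in the primary screen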
# Hits are given with their value; – = inactive; · = not tested or not shown. The list is not random: actives were taken first. Their share in the collection is about 22%.
SMILES,CYP2C9 activ,Measles CPE,CYP2C19 inh,CYP2C9 inhib,CYP2C19 activ
Cc1cc(N2CCN(c3ccc(F)cc3)CC2)nc2cc(O)ccc12,3.2,–,–,–,–
Cc1ccccc1C(=O)NC1CCN(CC(=O)Nc2nccs2)CC1,–,–,–,–,–
Cc1ccc(C2=CC(C)(c3ccc(C)cc3)Nc3nc(C(F)(F)F)nn32)cc1 (configuration not stated),·,–,·,·,·
CNC(=O)c1ccccc1NC(=O)c1cccc(S(=O)(=O)N2CCC(C)CC2)c1,–,–,90,73,–
Brc1cccc(-c2nnc3sc(CN4CCCCC4)cn23)c1,–,–,–,50,–
CCCn1c2ccccc2c2nnc(SCC(=O)OCC)nc21,–,–,66,–,–
NC1=NS(=O)(=O)NC1c1cccc(Cl)c1 (configuration not stated),–,–,–,–,–
CCOC(=O)c1c(C=O)c(C)n(Cc2ccc(C)cc2)c1C,–,–,76,96,–
CSc1nc2ccccc2cc1/C=C(\C#N)c1cccc(Cl)c1,–,–,–,–,–
CC(C)CN=C(NS(=O)(=O)c1ccccc1)C(Cl)(Cl)Cl,·,–,·,·,·
COc1ccc(N2C(=O)C(Cl)=C(NCc3ccccc3)C2=O)cc1,–,–,99,96,–
CCCS(=O)(=O)c1c(S(=O)(=O)CCC)c2c(N)cccn2c1C(=O)c1ccc(F)cc1,–,–,66,68,–
Cc1ccc(SCc2[nH]nc3c2C2(C(=O)Nc4ccc([N+](=O)[O-])cc42)C(C#N)=C(N)O3)cc1 (configuration not stated),–,–,–,52,–
CC(C)C(O)(C#CCN1CCCCC1)c1ccccc1 (configuration not stated),–,–,72,–,–
CCOC(=O)c1c(NC(=O)c2cccnc2Cl)sc(C(=O)N(C)C)c1C,·,–,·,·,·
Nc1ncnc2nc(SCCc3ccccc3)[nH]c12,–,–,–,–,–
Cc1n[nH]c(C)c1C(=O)CC1(O)C(=O)N(CCc2ccccc2)c2ccc(Cl)cc21 (configuration not stated),–,–,99,95,–
Nc1sc2c(c1C(=O)NC1CCS(=O)(=O)C1)CCC2 (configuration not stated),–,–,–,–,–
CCN(CC)S(=O)(=O)c1cc(C(=O)Nc2ccncc2)ccc1Cl,–,–,100,100,–
CCC(C)NC(=O)COc1ccc(Br)c(C)c1 (configuration not stated),–,–,–,–,–
CCn1c(CNc2ccccc2Cl)nnc1SCC(=O)NCc1ccccc1,–,–,–,–,–
COC(=O)NC(=S)N1CCOCC1,·,–,·,·,·
Cc1sc2c(=O)n3c(nc2c1C(=O)NC1CCCCC1)CCCCC3,–,–,83.9,95.7,–
CN(C)c1nc(N2CCN(c3ccc(F)cc3)CC2)c(C#N)c(=O)o1,2.2,–,82,–,–
COc1cccc(C(CC(=O)NCc2ccco2)NS(=O)(=O)c2ccc(C)cc2)c1OC (configuration not stated),–,–,81,–,–
SMILES,CYP2C9 activ,Measles CPE,CYP2C19 inh,CYP2C9 inhib,CYP2C19 activ
Cn1c(SCc2ccccn2)nnc1-c1ccncc1,–,–,94,–,–
Cc1ncsc1C(=O)N1N=C2/C(=C/c3ccccc3)CCCC2C1c1ccccc1 (configuration not stated),–,–,–,52,–
COc1ccc(-c2cc(CCCC(=O)NCCc3cc(OC)ccc3OC)no2)cc1,–,–,57,66,–
O=C(Nc1ccc(Oc2ccccc2)cc1)C1CCCN(c2ncccn2)C1 (configuration not stated),–,–,–,–,–
COCCNC(=O)c1cnn2c1NC(c1ccco1)CC2C(F)(F)F (configuration not stated),·,–,·,·,·
CCN(CC)S(=O)(=O)c1ccc(/C(O)=C(\C#N)c2nc3ccccc3n2C)cc1,–,–,–,–,–
CCOC(=O)c1cc([N+](=O)[O-])c([N+](=O)[O-])cc1NC(C)=O,·,–,·,·,·
CC(C)C(NC(=O)Cc1ccccc1[N+](=O)[O-])C(C)C,·,–,·,·,·
CC1=CC(C)(C)N=C(Nc2ccc(C)cc2)S1,–,–,75.6,–,–
COc1ccc(-c2cc(C(=O)N/N=C/c3ccc(OC)c(COCC(F)(F)C(F)F)c3)c3ccccc3n2)c(OC)c1,–,–,79,88,–
CC(C)C[C@H](NC(=O)OC(C)(C)C)c1nnc(SCc2ccccc2)o1,–,–,74,65,–
Cc1ccc(NC(=O)N2CCCC2C(=O)NCCc2ccccc2)cc1 (configuration not stated),–,–,–,–,–
CC1CCC/C(=N\NC(=O)COc2ccc(Cl)cc2Cl)C1 (configuration not stated),–,–,79.9,–,–
CC(=O)NCc1nc2ccccc2n1Cc1ccccc1C,–,–,–,–,–
Cc1ccc(C2=NN(CC(=O)NCc3ccccn3)C(=O)CC2)cc1,·,–,·,·,·
O=S(Cc1ccc(Br)cc1)Cc1nnc(SCc2ccc(Br)cc2)n1-c1ccccc1 (configuration not stated),·,–,·,·,·
CCOC(=O)Cn1nnnc1CN(Cc1cccs1)Cc1cc2cc(C)ccc2[nH]c1=O,–,–,65.3,–,–
CCOc1ccc(C2C=C(c3ccccc3)Nc3ncnn32)cc1 (configuration not stated),–,–,–,–,–
CCOC(=O)C1C(=O)NC(C)C1c1ccccc1 (configuration not stated),–,–,–,–,–
CCOC(=O)c1c(CN2CCCCC2)oc2ccc(OC)cc12,–,–,–,–,–
CCOC(=O)Cc1c(C)nc2c(-c3ccc(Cl)cc3)c(C)[nH]n2c1=O,–,–,56,–,–
COC(=O)CSC1=C(C#N)C(c2ccccc2)CC(=O)N1 (configuration not stated),–,–,–,–,–
CC(C)(C)C(=O)Nc1ccc(N2CCCC2)cc1,–,–,–,–,–
Cn1c(SCC(N)=O)nnc1-c1ccccc1,–,–,–,–,–
CCC(CC)C1C(C#N)=C(N)SC(N)=C1C#N,·,–,·,·,·
SMILES,CYP2C9 activ,Measles CPE,CYP2C19 inh,CYP2C9 inhib,CYP2C19 activ
CC1=CC(C)(C)Nc2cc(C)c(C)cc21,–,–,92.2,–,–
COc1ccc2cc(CN(CC3COCCO3)S(=O)(=O)c3ccccc3)c(=O)[nH]c2c1 (configuration not stated),–,–,–,85,–
O=S(=O)(c1ccc(OCC(O)CN2CCN(c3ccccc3)CC2)cc1)N1CCOCC1 (configuration not stated),–,–,64,–,–
Cc1sc2ncnc(NCc3cccs3)c2c1C,–,–,52,–,–
CCn1c(SCC(=O)O)nnc1C1CCCCC1,–,–,–,–,–
O=C(NCc1ccc2c(c1)OCO2)c1ccc(CS(=O)(=O)c2cccc(C(F)(F)F)c2)o1,–,·,75.5,93.5,–
O=C(NC(=S)Nc1ccc(S(=O)(=O)N2CCCC2)cc1)c1cccs1,·,–,·,·,·
COCCn1c(SCC(=O)N2CCCc3ccccc32)nnc1-c1ccco1,–,–,–,–,–
O=C(Cn1[nH]c(=O)c2ccccc2c1=O)NC1CCCCCC1,–,–,–,–,–
